# B2AR arrestin = beta2AR (human) beta-arrestin recruitment activity | P07550 | beta-arrestin recruitment to beta2AR, cell-based reporter | Potency, µM (series often up to 46.1 µM), most hits filed as activators | hit rate 0.02% among 330,000 | AID 492947; note: nearly all actives have a fitted effect of over 65% in size
# Target sequence (P07550 whole entry, looked up): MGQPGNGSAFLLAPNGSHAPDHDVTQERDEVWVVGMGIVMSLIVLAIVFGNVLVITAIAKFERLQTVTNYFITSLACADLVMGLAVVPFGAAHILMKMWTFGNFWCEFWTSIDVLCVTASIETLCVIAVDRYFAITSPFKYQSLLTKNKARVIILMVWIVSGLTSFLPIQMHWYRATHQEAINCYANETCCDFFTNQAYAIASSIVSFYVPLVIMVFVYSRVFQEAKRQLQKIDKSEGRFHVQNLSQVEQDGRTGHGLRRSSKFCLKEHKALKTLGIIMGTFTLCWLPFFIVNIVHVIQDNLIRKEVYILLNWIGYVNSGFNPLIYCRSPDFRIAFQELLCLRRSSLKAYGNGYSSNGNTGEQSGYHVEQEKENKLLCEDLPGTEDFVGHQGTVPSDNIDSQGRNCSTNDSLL
# FBPA coupling cs = inhibits coupling enzyme system, counter-screen for aldolase hits | coupling enzyme system counterscreen, AmpLite Red fluorescence | activity change, negative = inhibition, % at 58.2 µM, hits read low | hit rate 0.67% among 290,000; in the data active = activity change below about -30%
#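 Compounds tested against the coupling enzymes alone at 57.5 uM final; readout was AmpLite Red fluorescence (525/598 nm) after 20 min at RT.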
# GAA inhib = alpha-glucosidase (human) inhibition. P10253. purified human GAA, 4-MU-alpha-glucoside fluorescence. Potency, µM (doses to about 76.9 µM), actives largely listed as inhibitors. hit rate 0.005% among 200,000. AID 1466
#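 Read-out is 4-methylumbelliferone fluorescence (Ex 365/Em 440 nm) after NaOH/glycine stop at pH 10. Enzyme 4 nM, substrate 400 uM, pH 5.0 citrate buffer, 20 min room temperature; AC50 from Hill-equation concentration-response.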
# GAA spleen mod = inhibitors or activators of human alpha-glucosidase in spleen homogenate. P10253. hit rate 0.006% among 240,000. Potency, µM (highest dose often 79.9 µM), hits mostly inhibitors. human spleen homogenate, 4-MU-alpha-glucoside fluorescence. AID 2112
#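 Human spleen homogenate (1 ug) with 4-methylumbelliferyl-alpha-D-glucopyranoside (1 mM final) in 50 mM citrate/phosphate pH 5.0, 0.01% Tween-20; 40 min at 37 C. Stopped at pH 10; 4-MU fluorescence Ex 365/Em 440 nm; AC50 by Hill fit.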
# GAA glycogen = alters human alpha-glucosidase cleavage of glycogen | recombinant GAA, glycogen substrate, Amplex Red glucose oxidase fluorescence | Potency, µM (titrated, usually from 76.4 µM), usual class: inhibitors | hit rate 0.38% among 300,000;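 note: the screen sought inhibitors and activators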
#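 Recombinant human alpha-glucosidase (4 nM final) hydrolysed bovine liver glycogen (30 ug) for 40 min at 37 C in pH 5.0 citrate/phosphate with 0.01% Tween-20. Released glucose detected by glucose oxidase/Amplex Red, Ex 573/Em 610 nm. Compounds up to 77 uM; AC50 from Hill fits.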
# Numbers stand for hits; - = inactive; ? = inconclusive; . = no result given; ! = a repeat was not active; [ ] = dose if it differs, or a comment. Sampled rows, rich in hits. Any-hit rate of the full collection: about 0.85%. Unless noted, calls come from the whole dose curve; as a rule, active = well fitted curve in the direction sought with a large enough effect; inconclusive = small, poorly fitted or top-dose-only effect, or another doubt; inactive = no such curve, though single readings can be large; an effect the other way counts as inactive or inconclusive.
SMILES,B2AR arrestin,FBPA coupling cs,GAA inhib,GAA spleen mod,GAA glycogen
COc1ccc(CN=Cc2[nH]c3ccc(Br)c(Cl)c3c2O)cc1,-,-30.4,-,-,-
O=[N+]([O-])c1cc(Cl)ccc1N1CCCC1,-,-,-,-,-
COc1cccc(CNn2c(-c3cccc(C)c3)nc3ccccc3c2=O)c1O,-,-,-,-,31µM
Oc1ccc2ccccc2c1C=Nc1ccc(Cl)cn1,-,-46,-,-,-
Brc1ccc2c(c1)c1cc(Br)ccc1n2CC1CO1 (configuration not stated),.,-,.,-,.
CCOc1ccc(S(=O)(=O)Nc2cc(Cl)ccc2O)cc1,-,-,-,-,28.2µM
CCOCCCn1c(=N)c(C(N)=S)cc2c(=O)n3cccc(C)c3nc21,-,-45.1,-,-,-
Cc1cc(Nc2nc3c(c(=O)n(C)c(=O)n3C)n2C)n(-c2ccc(Cl)cc2)n1,-,-,-,-,25µM
C=CCC(C)(O)/C=C/c1ccccc1 (configuration not stated),.,-,.,-,.
COc1ccc(/C=C/C(=O)Nc2ccc3nc4c(c(Nc5ccc(OC)c(OC)c5)c3c2)CCCC4)cc1,.,.,.,.,-
Oc1ccccc1N1CCN(c2nc(-c3cccs3)nc3ccccc23)CC1,-,-,.,-,40µM
COc1ccc(N2C(=O)[C@@H]3[C@H](C2=O)[C@H]2c4ccccc4C=CN2[C@@H]3C(C)=O)cc1,-,-42.1,-,-,-
COc1cccc(C(=O)Nc2cccc(-c3ccc(N4CCOCC4)nn3)c2)c1OC,-,.,.,.,.
COc1cc(CNc2ccc3c(c2)CCC3)cc(OC)c1O,-,-,-,-,25.1µM
Oc1ccc2ccccc2c1/C=N/c1nc2c(s1)CCCC2,-,-40,?,-,-
Cc1ccc2[nH]c(=O)c(C(c3nnnn3C3CCCC3)N3CCCc4ccccc43)cc2c1 (configuration not stated),-,-44,?,-,-
COc1ccc2cc(C(c3nnnn3C3CCCC3)N3CCc4ccccc4C3)c(=O)[nH]c2c1 (configuration not stated),-,-33,-,-,-
CC(C)CO/N=C1/[C@H]2O[C@@H]2[C@@H](O)[C@H]2[C@H]1CCn1c(=O)n(-c3ccccc3)c(=O)n12,.,-,.,-[17.4 µM],.
COC(=O)CC1=NN(c2ccc(OC)cc2)C(=O)C1,-,-,?,-,28µM
COc1ccccc1N/N=C/c1c(CO)cnc(C)c1O,-,-,-,-,3.16µM
CC(=O)NCCNc1nc(-c2ccccc2CN(C)C)nc2ccccc12,.,-,.,-,.
O=C1C2=CC[C@@H]3C(=O)N(c4ccc(F)cc4F)C(=O)[C@H]3[C@H]2[C@H](O)[C@H]2O[C@H]12,.,-,.,-[17.4 µM],.
O=C1C2=C(c3ccccc31)[N+](=O)[C@@H]1CCCC[C@@H]1N2[O-],-,-45.2,-,-,-
COC(=O)CCCC1=CC2=CC(=O)C(C)(OC(=O)c3cccs3)C(=O)C2=CN1CCCOC(C)C (configuration not stated),-,-31,.,-[17.4 µM],-
Cc1ccc(C)c(CN2C(=O)COc3ccccc32)c1,-,-,.,.,.
SMILES,B2AR arrestin,FBPA coupling cs,GAA inhib,GAA spleen mod,GAA glycogen
COC(=O)[C@@]1(Cc2ccccc2)[C@H]2c3cc(C(=O)N(C)C)n(Cc4ccccc4)c3C[C@H]2CN1C(=O)c1ccccc1,.,-,.,-,.
COC(=O)CCCC1=CC2=CC(=O)C(C)(OC(=O)c3cccs3)C(=O)C2=CN1CCc1c[nH]c2ccccc12 (configuration not stated),-,-36!,.,-[17.4 µM],-
CC(C)Oc1ccc(CNC(=O)CCCn2c(=O)c3cccn3c3ccccc32)cc1,.,.,.,.,-
O=S(=O)(/N=C/c1c(O)ccc2ccccc12)c1cccs1,-,-50,-,-,-
CC1CCN(C2=C(NS(=O)(=O)c3ccccc3)C(=O)c3ccccc3C2=O)CC1,-,-,.,-,?
Oc1ccc2ccccc2c1C=NC1CCCCC1,-,-,-,-,-
[N-]=C=C1C(=O)NC(=O)C([n+]2ccc(-c3ccncc3)cc2)C1c1ccccc1C(F)(F)F (configuration not stated),-,-65,.,-,-
COc1cccc(-n2sc3c(c2=S)-c2cc(OC)ccc2NC3(C)C)c1,-,-,-,-,39.8µM
COc1ccc(C2=CC3=C(Br)C(=O)C(C)(OC(=O)CCc4ccccc4)C(=O)C3=CO2)cc1 (configuration not stated),.,-,.,-,.
COc1ccc(CC(=O)Nc2c(C(=O)Nc3ccc(F)cc3)oc3ccccc23)cc1OC,.,.,.,.,-
O=C(CCOc1ccccc1)N1CCN(c2ccc(O)cc2)CC1,-,-,.,-,6.3µM
Cc1ccc(-n2c3c(cc(-c4nc(-c5ccc(Cl)cc5)cs4)c2=O)C(=O)CC(C)(C)C3)cc1,.,.,.,.,-
O=c1[nH]c2ccccc2c(O)c1O,-,-72.8,-,-,-
Cc1ccc2c(CN3CCCCC3)cc(=O)oc2c1C,-,-,.,.,-
CC(C)(C)c1nn(-c2ccccc2)c2[nH]c(=O)c(CNc3ccc4c(c3)OCCO4)cc12,-,-,-,-,-
CCOC(=O)c1oc2c(O)c(O)ccc2c(=O)c1-c1nncn1-c1ccccc1,-,-,-,-,35µM
O=C1C2=C(c3ccccc31)[N+](=O)C1CCCCC1N2[O-] (configuration not stated),-,-38.1,-,-,-
Oc1ccc2ccccc2c1C=Nc1ccccc1-c1nc2ccccc2[nH]1,-,-32,?,-,-
Cn1ccc(-c2ccccc2)n1,-,-,-,.,-
CC(N)CCCP(=O)(O)O (configuration not stated),.,.,.,-,.
COc1ccc(Nc2c([N+](=O)[O-])ccc3c2=NC2(CCCCC2)N=3)cc1,-,-33.9,-,.,-
Brc1ccc2nc(-c3ccncc3)c(NC3CCCC3)n2c1,-,-,-,-,9.9µM
COc1ccc(OC)c(N/C(C)=C/C(=O)c2ccncc2)c1,-,-,.,.,-
COc1ccc(N2C(=O)[C@H]3[C@@H](C2=O)C2c4ccccc4C=NN2[C@H]3C(=O)C(C)(C)C)cc1 (some centres not stated),-,-,.,-,-
CC[C@H](C)[C@H](NC(=O)[C@H](CCC(=O)O)NC(=O)[C@@H](N)CO)C(=O)N[C@@H](CCC(N)=O)C(=O)N[C@@H](CC(C)C)C(=O)N[C@@H](CCSC)C(=O)N[C@@H](Cc1cnc[nH]1)C(=O)N[C@@H](CC(N)=O)C(=O)N[C@@H](CC(C)C)C(=O)NCC(=O)N[C@@H](CCCCN)C(=O)N[C@@H](Cc1cnc[nH]1)C(=O)N[C@@H](CC(C)C)C(=O)N[C@@H](C)C(=O)N[C@@H](CO)C(=O)N[C@H](C(=O)N[C@@H](CCC(=O)O)C(=O)N[C@@H](CCCNC(=N)N)C(=O)N[C@@H](CCSC)C(=O)N[C@@H](CCC(N)=O)C(=O)N[C@@H](Cc1c[nH]c2ccccc12)C(=O)N[C@@H](CC(C)C)C(=O)N[C@@H](CCCNC(=N)N)C(=O)N[C@@H](CCCCN)C(=O)N[C@@H](CCCCN)C(=O)N[C@@H](CC(C)C)C(=O)N[C@@H](CCC(N)=O)C(=O)N[C@@H](CC(=O)O)C(=O)N[C@H](C(=O)N[C@@H](Cc1cnc[nH]1)C(=O)N[C@@H](CC(N)=O)C(=O)N[C@@H](Cc1ccccc1)C(=O)O)C(C)C)C(C)C,.,-,.,-,.
CCCCC1=CC2=CC(=O)C(C)(OC(=O)CC)C(=O)C2=CN1CCc1c[nH]c2ccccc12 (configuration not stated),-,-,.,-[17.4 µM],-
